A short description of test [1]: liver-stage malaria parasite growth inhibition, primary screen, cell-based, HepG2, luciferase luminescence, HepG2 viability (AID 624349; in the data active = parasite load remaining mostly below about 12%, no sharp cut-off; inactive = mostly above about 10%;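 note: 100% = mean of DMSO negative control wells on the same plate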). The note with it: P. berghei liver stage in HepG2, luciferase luminescence, concentration not given here; parasite load remaining: stronger effect = lower value; viability: measured here: HepG2 viability without parasites.
Test [2] can be described thus: stimulators of nuclear beta-catenin in C2C12, primary screen, imaging, WNT3A-conditioned medium, mouse C2C12, NPC library (AID 1117326; in the data active = nuclear beta-catenin stimulation mostly above about 4.2%, no sharp cut-off; inactive = mostly below about 10%). The note with it: stronger effect = higher value.
A short description of test [3]: stimulators of insulin release from INS-1E, primary screen, cell-based, 5 mM glucose, NPC library (AID 1117329;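 active = compound raises insulin release from rat beta cells at 5 mM glucose, no numeric limit stated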). The settings on record: rat INS-1E insulin secretion, at 10 µM, stronger effect = higher value.
Test [4] in a line: growth inhibition of GSK3B-pretreated HCT116 cells – cell-based, CellTiter-Glo, 0.2 to 20 µM (AID 1117336;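 active = compounds lowering colon cancer cell viability after pretreatment blocking the GSK3B kinase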). The settings on record: HCT116 viability after GSK3B inhibitor, at 20 µM, stronger effect = higher value.
A short description of test [5]: inhibition of endothelial tube formation, primary screen, imaging, VEGF stimulated, CD31 staining, tube area, NPC library (AID 1117340;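 active = compound that reduces growth-factor-driven endothelial tube area in a mixed cell culture, no cutoff stated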). The note with it: VEGF-stimulated ADSC/ECFC co-culture, at 10 µM, stronger effect = higher value.
Test [6] is described as follows: glucagon-like peptide 1 release enhancers, primary assay, NCI-H716 cell line, NPC library (AID 1117341;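 active = compound raises GLP1 secretion from the human gut endocrine cells, with no numeric limit stated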). The note with it: NCI-H716 cells, at 10 µM, stronger effect = higher value.
Test [7] in a line: HCT116 colon cancer cell growth inhibition, primary screen, CellTiter-Glo luminescence, NPC library (AID 1117342;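 active = compounds that lower survival of HCT116 colon cancer cells in the luminescence readout, no numeric limit stated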). The settings on record: at 20 µM (top of the series).
Test [8] can be described thus: CellTiter-Glo luminescent readout of SW480 viability loss, NPC library primary (AID 1117343;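 active = compounds that lower viability of the colon cancer cells in the luminescence readout, with no numeric limit stated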). The settings on record: CellTiter-Glo luminescence; at 20 µM (top of the series) unless noted.
A short description of test [9]: decreased DLD-1 cellular survival, CellTiter-Glo luminescent readout, NPC compound collection, primary HTS (AID 1117346;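 active = compounds that lower survival of DLD-1 colon cancer cells in the luminescence readout, no cutoff given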). The settings on record: DLD-1 viability, CellTiter-Glo luminescence; at 20 µM (top of the series). On the technique in general: ATP-based viability assays read luminescence as a measure of living cells.
A short description of test [10]: growth inhibition of DIPG glioma cells, dose response, cell-based, SU-DIPG-XVII, MIPE5.0, CellTiter-Glo, qHTS (AID 1347060; cut-off not given, nearly all actives have AC50 up to about 26 µM;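 for AC50: cells exposed to compound for 48 hours before viability readout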). The settings on record: SU-DIPG-XVII viability, CellTiter-Glo ATP luminescence.
A short description of test [11]: growth inhibition of DIPG glioma cells, dose response, cell-based, SU-DIPG-XIII, MIPE4.0, CellTiter-Glo, qHTS (AID 1347061; cut-off not given, nearly all actives have AC50 up to about 37 µM;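 note: cells exposed to compound for 48 hours before readout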). The settings on record: SU-DIPG-XIII viability, CellTiter-Glo ATP luminescence.
Test [12] in a line: growth inhibition of DIPG glioma cells, dose response, cell-based, JHH-DIPG-1, MIPE4.0, CellTiter-Glo, qHTS (AID 1347062; cut-off not given, nearly all actives have AC50 up to about 27 µM). The note with it: JHH-DIPG-1 viability, CellTiter-Glo ATP luminescence.
Test [13] is described as follows: SU-DIPG-VI glioma cell viability, MIPE4.0 library, CellTiter-Glo luminescence, qHTS (AID 1347066; cut-off not given, nearly all actives have AC50 up to about 30 µM;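 note: cells exposed to compound for 48 hours before readout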). The note with it: CellTiter-Glo ATP luminescence.
Test [14] is described as follows: SU-DIPG-XXV glioma cell viability, MIPE5.0 library, qHTS (AID 1347068; cut-off not given, nearly all actives have IC50 up to about 30 µM).
A short description of test [15]: sensitizers of A549 cells to miR-34 induction, primary screen, imaging, A549 dox-inducible miR-34, nuclei and caspase counts (AID 1347080). The settings on record: A549 miR-34 inducible, Hoechst nuclei count, 48 h.
Test [16] in a line: survival rescue of mitochondrial mutant cells in low glucose, primary screen, MELAS cybrids, Rieske KO mouse fibroblasts, CellTiter-Glo (AID 1508586;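 active = mean z-score across replicates of 1.96 or higher in either the MELAS or the Rieske mutant cell line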;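 note: z relative to plate mean and SD of compound and empty wells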).
Test [17] can be described thus: viability rescue of complex I mutant cybrids, primary screen, cell-based, galactose medium, ATP luminescence (AID 1645843;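 active = z-score of at least 1.8 in each of two replicates, scored against plate mean and spread of sample wells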;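 note: positive z means more ATP and so rescue of galactose-driven cybrid death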). The note with it: complex I mutant cybrid cells, 72 h, stronger effect = higher value.
The subject of test [18] is Aerobactin synthetase IucA (Klebsiella pneumoniae). Nature of the test: IucA aerobactin synthetase inhibitors, biochemical, Tocris library, absorbance (AID 1345561; call rule not given here;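 note: 100% = enzyme without compound and 0% = no enzyme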). The settings on record: purified IucA enzyme assay, absorbance (OD) read-out; stronger effect = lower value;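 tested at 8 µM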.
The nature of test [19]: viability loss in pontine glioma line – cell-based, SU-DIPG-XXV, MIPE5.0, CellTiter-Glo, qHTS, dose response (AID 1347065; cut-off not given, nearly all actives have AC50 up to about 26 µM;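 note: cells exposed to compound for 48 hours before ATP readout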). The settings on record: CellTiter-Glo ATP luminescence.
[20] abbreviates: stronger effect = lower value, cell number ratio, induced over uninduced.
Where [21] appears, read: measured here: relative caspase fold change +Dox/-Dox.
[22] abbreviates: measured here: total cells with miR-34 induction, stronger effect = lower value.
Setting [23] is: measured here: total cells without miR-34 induction.
Setting [24] is: MELAS cybrid survival, CellTiter-Glo 48 h, stronger effect = higher value.
The mark [25] stands for this setting: Rieske KO mouse fibroblast survival, CellTiter-Glo 72 h.

Data on five compounds can be found in PubChem BioAssay.

Broadly, the viability is a read-out of living cells in per cent, often relative to untreated cells. Usually remaining activity stands for the signal under treatment as a percentage of the control signal. Broadly, the AC50 is the concentration giving half of the maximal activity seen.

“And” between values parts separate entries of the source, which are not always exact repeats. Equal entries are not always repeated. Records with an inconclusive call do not appear. The source made the active and inactive calls.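 Rule for the calls, unless noted: active = compounds whose cell count with miR-34 switched on is under 0.7 times the count with it off; inactive = the rest.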

As for `O=c1[nH]c(=O)n([C@H]2C[C@H](O)[C@@H](CO)O2)cc1I`, the parasite load remaining in [1] was 42.1% (inactive) and 24.1% (inactive). Moreover, the viability in [1] is 53.4% and 72.5%. The nuclear beta-catenin stimulation in test [2] (at 10 µM) was -0.5% (inactive); in [2] (stimulation, at 2 µM), 0.3%. In addition, the insulin secretion stimulation in test [3] is 0.4% (inactive). Moreover, in test [4], the viability decrease is 10.1% (inactive). Moreover, the tube area decrease in test [5] is 69.4% (active). Further, the GLP1 secretion stimulation in [6] was -0.6% (inactive). Also, the inhibition of viability in test [7] is 11.4% (inactive). The viability decrease (inhibition) in test [8] is 39.4% (inactive); in test [9], 9.4% (inactive). Also, the compound was classed as inactive in [10], in [11], in [12], in [13] and in test [14]. For the same compound, the fold change in test [15] (setting [20]) was 0.955 (inactive) and 0.894 (inactive); in test [15] (setting [21]), 1.48 and 1.08. The cell count in test [15] (setting [22]) was 8120 and 9040; in test [15] (setting [23]) it was 8510 and 10100. In addition, the z-score in test [16] (setting [24]) was 1.21 (inactive) and 1.8 (inactive); in test [16] (setting [25]) it was 0.284 and 0.0835; in test [17], 0.45 (inactive).

In the case of `CC1(COc2ccc(CC3SC(=O)NC3=O)cc2)CCCCC1` (stereo unspecified), the nuclear beta-catenin stimulation was 2.4% (inactive) in test [2] (at 10 µM) and 1.5% in [2] (stimulation, at 2 µM). In addition, the insulin secretion stimulation in [3] was 1.9% (inactive). Further, the viability decrease in [4] was 99% (active). Moreover, the tube area decrease in [5] is 14% (inactive). Further, in test [6], the GLP1 secretion stimulation was 6.6% (inactive). Further, the inhibition of viability in test [7] is 101% (active). Further, the viability decrease (inhibition) in test [8] is 146% (active); in [9], 105% (active). The remaining activity in [18] was 110% (inactive). For the same compound, the fold change in [15] (setting [20]) is 0.913 (inactive) and 1.03 (inactive) and 0.948 (inactive); in [15] (setting [21]) it was 1.87 and 1.11 and 0.669. Also, the cell count in test [15] (setting [22]) is 5590 and 5930 and 7780; in [15] (setting [23]), 6130 and 5780 and 8200. Also, the z-score in test [17] is -0.49 (inactive).

Turning to `C[N+](C)(C)CC[N+]1(C)Cc2c(Cl)c(Cl)c(Cl)c(Cl)c2C1`, the nuclear beta-catenin stimulation in test [2] (at 10 µM) is 4.4% (inactive); in test [2] (stimulation, at 2 µM) it was 2.6%. In addition, in [3], the insulin secretion stimulation is -0.5% (inactive). The viability decrease in test [4] was -1% (inactive). Besides, in [5], the tube area decrease is 7.3% (inactive). Also, in test [6], the GLP1 secretion stimulation is 2.6% (inactive). In test [7], the inhibition of viability was -4.53% (inactive). Also, the viability decrease (inhibition) in test [8] was 2.9% (inactive); in test [9] it was -10.2% (inactive). The remaining activity in test [18] is 115% (inactive). Also, the fold change in test [15] (setting [20]) was 0.88 (inactive); in [15] (setting [21]), 1.79. For the same compound, the cell count was determined as 9090 in [15] (setting [22]) and 10300 in test [15] (setting [23]). The z-score in [17] was 0.045 (inactive).

Regarding `CN1CCC(Nc2ncc3ncnc(Nc4ccc(F)c(Cl)c4)c3n2)CC1`, the nuclear beta-catenin stimulation in test [2] (at 10 µM) was 11.6% (inactive); in [2] (stimulation, at 2 µM), 0.1%. Further, in [3], the insulin secretion stimulation is 5.85% (inactive). For the same compound, the viability decrease in test [4] is 57.4% (active). In addition, the tube area decrease in [5] is -4.5% (inactive). Further, the GLP1 secretion stimulation in test [6] was 6.3% (inactive). Besides, the inhibition of viability in [7] is 73.7% (active). Moreover, the values for the viability decrease (inhibition) in test [8] and in [9] were 97.8% (active) and 78.2% (active), respectively. The remaining activity in [18] is 123% (inactive). Besides, the values for the fold change in test [15] (setting [20]) and in test [15] (setting [21]) were 1.35 (inactive) and 0.869, respectively. Moreover, the cell count was 3140 in test [15] (setting [22]) and 2330 in test [15] (setting [23]). In addition, the z-score in test [17] is -0.455 (inactive).

Regarding `NS(=O)(=O)c1cc(Cl)c(Cl)c(S(N)(=O)=O)c1`, the parasite load remaining in test [1] is 89.1% (inactive). Also, in test [1], the viability was found to be 104%. The nuclear beta-catenin stimulation was -1.4% (inactive) in [2] (at 10 µM) and 0.4% in [2] (stimulation, at 2 µM). Also, the insulin secretion stimulation in [3] was 3.3% (inactive). The viability decrease in [4] is 1% (inactive). Besides, the tube area decrease in [5] is -7.2% (inactive). The GLP1 secretion stimulation in test [6] was 0.3% (inactive). For the same compound, the inhibition of viability in test [7] is 6.4% (inactive). For the same compound, the viability decrease (inhibition) in [8] was 6.1% (inactive); in test [9], -8.2% (inactive). The AC50 in test [10] is 26.3 µM (active). Further, the compound was called inactive in test [11], in test [12], in test [19], in [13] and in test [14]. For the same compound, the fold change was 0.878 (inactive) and 0.937 (inactive) in [15] (setting [20]); 1.4 and 0.793 in test [15] (setting [21]). Further, the cell count in [15] (setting [22]) is 8460 and 8780; in [15] (setting [23]), 9640 and 9360. For the same compound, the z-score was -0.199 (inactive) and -0.0719 (inactive) in [16] (setting [24]); 0.943 and -0.845 in test [16] (setting [25]).
